# Results reported in PubChem BioAssay (NCI).
# Compounds without any hit were thinned out: in the full panel of roughly 83,000, 20% have a hit.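 Note: values are percent growth. 100 is the growth of untreated cells, values between 100 and 0 indicate rising inhibition; between -100 and 0 indicates cell death.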 The source made the active and inactive calls. Rule for the calls: active = growth percent below 10; inactive = the rest.
# Test system: MALME-3M melanoma
# Assay: NCI-60 one-dose screen, 48 h (100 = growth as untreated, 0 = no growth, -100 = all killed)
# Conditions: 10 µM unless noted
row,Compound,growth
1,O=C(NNC(=O)c1ccc(-n2cc(-c3ccccc3)nn2)cc1)Nc1ccccc1,113% (inactive)
2,COc1ccc(-c2csc(N(C(=O)N3CCN(c4cc5c(cc4F)c(=O)c(C(=O)O)cn5C4CC4)CC3)c3ccccc3)n2)cc1,9.18% (active)
3,O=Nc1c(-c2c(O)[nH]c3ncccc23)[nH]c2ccccc12,91% (inactive)
4,CCN1CC(=O)N(/N=C2\C(=O)Nc3ccccc32)C1=S,91% (inactive)
5,O=C1CC(N2C(=O)/C(=C/C(Cl)=C\c3ccc([N+](=O)[O-])cc3)SC2=S)C(=O)N1c1ccc(Cl)cc1 (stereo not given),22.9% (inactive)
6,CN(C)C1CCN(Cc2ccc(NC(=O)c3cncc(C#Cc4cnc(N)c5ncccc45)c3)cc2C(F)(F)F)CC1,-63.1% (active)
7,Cn1cc(-c2nonc2-c2c[nH]c3ccc(Br)cc23)c2cc(Br)ccc21,39.9% (inactive)
8,C[C@@H]1CCC[C@H]1CC(N)C(=O)O (stereo not given in full),149% (inactive)
9,S=C(Nc1ccc(-c2nc(N3CCOCC3)c3cccn3n2)cc1)Nc1cccnc1,24.7% (inactive)
10,O=C(CN1C(=O)CCC1=O)Nc1ncc(Cc2ccc(F)cc2)s1,99.8% (inactive)
11,CN1CCN(C(=O)OCc2ccc3c(Cl)cc(Cl)c(O)c3n2)CC1,81% (inactive)
12,O=C(O)[C@@H]1c2ccccc2-c2ccccc2[C@H]1C(=O)O,96.8% (inactive)
13,Clc1ccc(Sc2cnc(-c3ccccc3)o2)cc1,102% (inactive)
14,C=C(C)[C@@H]1CC[C@]2(C(=O)NCC#CCN3CCN(C)CC3)CC[C@]3(C)[C@H](CC[C@@H]4[C@@](C)(CCC#N)[C@H](C(=C)C)CC[C@]43C)[C@@H]12,56.9% (inactive)
15,Cc1ccc(/C=N/Nc2nc(Nc3ccccc3)nc(-n3nc(C)cc3C)n2)cc1,80.8% (inactive)
16,COc1ccc(/C(C)=C(/c2ccc(OCCCN(C)C)cc2)c2ccc(OC(=O)Cc3ccccc3)cc2)cc1,95% (inactive)
17,CCOC(=O)C1=C(NC)OCC1=O,113% (inactive)
18,C#CCOc1ccc2ncnc(Nc3cccc(NC(=O)C=C)c3)c2c1,73.9% (inactive)
19,COc1cc(-n2cc(-c3cc(O)c(C/C=C(\C)CCC=C(C)C)c(O)c3)nn2)cc2c1O[C@]1(C)CC[C@@H](O)C(C)(C)[C@H]1C2,-0.848% (active)
20,N#C/C(=C\c1ccc(Br)cc1)n1nnc2ccc(F)cc21,-22.6% (active)

row,Compound,growth
1,CCN(CC)CCNC(=O)c1cn2ncnc(Oc3ccc(NC(=O)Nc4ccc(Cl)c(C(F)(F)F)c4)c(F)c3)c2c1C,-89.7% (active)
2,Cc1nc(N2CCOCC2)sc1S(N)(=O)=O,96% (inactive)
3,CC(=O)N(N=Nc1ccccc1)c1cccc2ccccc12,128% (inactive)
4,Cc1ccc(-c2nc(N3CCNCC3)c3oc(-c4ccccc4)nc3n2)cc1,-29.5% (active)
5,Cc1cc2c(O)c(-c3cc(Cl)ccc3Cl)c3sc(=O)oc3c2cc1C,100% (inactive)
6,N=C(N)c1ccc(-c2ccc(-c3cc(Cl)cc(Cl)c3)o2)o1,-89.6% (active)
7,CC1=Nc2cnc(Nc3ccc(OCCN4CCCCC4)cc3)nc2Nc2ccccc21,58.4% (inactive)
8,Cc1cccnc1NC(=S)Nc1ncccc1C,113% (inactive)
9,CN1C(=O)/C(=C/c2ccc(C(=O)Nc3ncc(Cc4ccc(Cl)cc4)s3)cc2)SC1=S,50.9% (inactive)
10,COc1ccc(-c2nnc3n(C)c(=O)c4ccccc4n23)cc1N,51.9% (inactive)
11,CC1=C(CCC(C)N(C)Cc2ccc(OCCCN3CCCC3)cc2)C(C)(C)CCC1 (stereo not given),-89.4% (active)
12,CCCc1cc(NC)nc(S(=O)(=O)CC)n1,110% (inactive)
13,Cc1cccc(Cl)c1NC(=O)c1ccc2nc(NC(=O)NCCN(C)C)sc2c1,70.7% (inactive)
14,O=c1oc2ccccc2cc1C1=NN=C(SCc2ccccc2)SC1,99.3% (inactive)
15,CC1(c2ccccc2O)NN=C(/N=C/c2cccc([N+](=O)[O-])c2)N1C(Cc1c[nH]c2ccccc12)C(=O)O (stereo not given),94.1% (inactive)
16,CC(O)c1cnc(/C=C2\SC(=S)N(Cc3ccccc3)C2=O)s1 (stereo not given),90.8% (inactive)
17,Cc1ccc(CNc2ccc(Cl)cc2NCc2ccc(C)c(O)c2)cc1O,-3.38% (active)
18,NC(=O)c1c(NC(=O)c2ccccc2)sc2c1CCC(=O)C2,7.31% (active)
19,CCn1c(=S)sc2c(Nc3ccc(F)cc3)nc(-c3cccnc3)nc21,83.9% (inactive)
20,COc1cc(C(=O)n2nc(N3CCN(C)CC3)c3cc(N)ccc32)cc(OC)c1OC,65.3% (inactive)
